# LDHA block: LDHA (human) enzyme inhibition. P00338. purified LDHA, NADH/diaphorase-resazurin fluorescence; hits give low values. activity change, % (values are at about 110 or 230 µM). 0.15% of 480,000 active; in the data active = activity change below about -30%; inconclusive = mostly about -25% to -30%;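 also: plate controls were DMSO wells for no effect and wells without enzyme for full effect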
#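 LDH5 2 nM; NADH 0.06 mM, pyruvate 0.2 mM; 200 mM Tris pH 7.4, EDTA, Tween-20; 5 min RT. Detection: diaphorase 0.133 mg/mL + resazurin 37 µM, fluorescence ex540/em590 at 0 and 20 min; normalized to enzyme-free and DMSO wells.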
# D2 ag-1: D2 dopamine receptor (human) agonism; AID 485358; HEK293 T-REx D2 cells, calcium flux agonist mode; activation, % at 2 µM; P14416; 0.53% of 340,000 active;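 active = activation over 3 SD above normal in the single-dose calcium agonist read, cut at about 30% in these data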; also: 0% is about no effect
# Target sequence (P14416 whole entry, looked up): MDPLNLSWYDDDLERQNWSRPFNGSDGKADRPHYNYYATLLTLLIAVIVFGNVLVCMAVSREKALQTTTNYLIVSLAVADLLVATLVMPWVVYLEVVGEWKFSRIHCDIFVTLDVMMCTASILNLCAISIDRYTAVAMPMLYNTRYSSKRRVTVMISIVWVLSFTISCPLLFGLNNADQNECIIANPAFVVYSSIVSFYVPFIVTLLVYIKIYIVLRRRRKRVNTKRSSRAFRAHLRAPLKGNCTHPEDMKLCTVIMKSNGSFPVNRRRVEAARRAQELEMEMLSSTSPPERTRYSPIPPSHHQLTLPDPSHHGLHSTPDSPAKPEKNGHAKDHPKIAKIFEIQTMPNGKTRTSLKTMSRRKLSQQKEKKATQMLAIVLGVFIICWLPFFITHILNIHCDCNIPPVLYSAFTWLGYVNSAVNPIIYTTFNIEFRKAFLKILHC
#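 In this primary screen, compounds producing a positive calcium signal within 180 s of addition to tetracycline-induced, force-coupled HEK293 Trex D2 cells are flagged; cells are dye-loaded with a no-wash calcium kit beforehand.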
# D2 ag-2: activates the human D2 dopamine receptor; P14416; DiscoveRx PathHunter D2 beta-arrestin, luminescence, 90 min; 100% = 57 uM dopamine signal; activation, % (no concentration beside the values); 0.084% of 360,000 active; AID 624465; in the data active = activation above about 40%; inconclusive = between about 15% and that limit
#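 DiscoveRx PathHunter D2 beta-arrestin cells (2,100/well) attached overnight, then compound-stimulated 90 min at 37 C in HBSS/10 mM HEPES/0.1% Tween-20 buffer; beta-galactosidase complementation read by luminescence after 1 h at ambient temperature. Dopamine 57 uM final (EC100) as control.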
# D2 antagonist: antagonists of human D2 dopamine receptor | P14416 | HEK293 TREx D2 cells, calcium flux, dopamine EC80 | inhibition, % at 10 µM | 2% of 340,000 active; in the data active = inhibition above about 30%; inactive = below that, where a call was filed; also: 0% is about no effect
#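 Compounds are added to dye-loaded, induced HEK293 T-REx cells coupled to calcium release via D2; after a 3 min kinetic read an EC80 dopamine stimulus is given and fluorescence is recorded for 3 more min.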
# D2 PAM-1: positive allosteric modulators of human D2 dopamine receptor. P14416. 0.34% of 340,000 active. potentiation, % at 10 µM. HEK293 T-REx D2, calcium flux, EC20 dopamine potentiation. AID 485347;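 active = potentiation over 3 SD above the plate norm, cut at about 30% in these data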; also: 0% is about no effect
#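 Using a no-wash calcium dye in inducible, force-coupled HEK293 Trex cells expressing D2, we tracked fluorescence each second for 180 s after compound, then for 180 s after EC20 dopamine to detect augmented signalling.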
# D2 PAM-2: human D2 receptor positive allosteric modulation; P14416; DiscoveRx D2 beta-arrestin cells, luminescence, 90 min; 100% = 57 uM dopamine signal; potentiation, % (concentration not given with the values); 0.23% of 360,000 active; in the data active = potentiation above about 50%; inconclusive = mostly about 30% to 49%
#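 D2 cells co-treated with compound plus 50 nM dopamine (EC20) for 90 min at 37 deg C to detect potentiation. Beta-arrestin recruitment was read as enzyme-fragment luminescence after 1 h at ambient temperature. Full response was set by 57 uM dopamine.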
# Starred values were filed as active, the others as inactive; ? = inconclusive; · = not tested or not shown. Most compounds without a hit are left out; they make up all but 2.1% or so of the library.
SMILES,LDHA block,D2 ag-1,D2 ag-2,D2 antagonist,D2 PAM-1,D2 PAM-2
Cc1ccc2nc(/C(C#N)=C/c3ccco3)[nH]c2c1,7,·,·,·,·,·
COc1ccc(NC(=O)c2cc([N+](=O)[O-])ccc2O)cc1,-38*,6,-6,-4,12,-9
CC1=C/C(=N\OS(=O)(=O)c2ccccc2)C(C(C)C)=CC1=O,38,0,49*,6,1,114*
O=c1[nH]c(NNC(=S)NC2CCCCC2)nc2c1C1(CCCC1)Cc1ccccc1-2,7,-2,-1,38*,14,-2
COc1cc(/C=C/C(=O)c2ccc(OCC#N)cc2)ccc1OCCC(C)C,6,·,·,·,·,·
N#Cc1cccc(NC(=O)c2nn(Cc3ccccc3)c(=O)c3ccccc23)c1,6,·,·,·,·,·
COC(=O)c1ccc(CN(C)C(=O)CCc2ncc(-c3ccccc3F)o2)cc1,0,·,·,·,·,·
O=C(CN1C(=O)S/C(=C\c2cccs2)C1=O)Nc1ccc(C(=O)O)c(O)c1,-1,-1,-2,40*,8,-6
COc1ccccc1CN1CCC(Cc2ccccc2)CC1,0,·,·,·,·,·
c1cc2c(cc1C1=Nn3c(nnc3C3CCCCC3)SC1)OCO2,0,-2,1,33*,13,-14
[O-][n+]1onc2c3cc(-c4ccccc4)nnc3ccc21,1,-1,8,-23,3,53*
COCc1nnc(NC(=O)C2CC(=O)N(CCc3ccc(F)cc3)C2)s1 (stereo not given),-2,1,-3,30*,-7,-7
O=c1cc(CN2CCN(C/C=C/c3ccccc3)CC2)c2cc(O)ccc2o1,5,1,1,83*,-22,-27
O=Cc1cc(Cl)ccc1OCCN1CCC(Cc2ccccc2)CC1,-20,1,-2,51*,-19,-15
COc1cc(OC)c2c(-c3ccccc3)cc(=O)oc2c1C(CC(=O)N1CCOCC1)c1ccc(N(C)C)cc1 (stereo not given),1,-1,1,31*,-3,-15
Cc1ccc(-c2csc(NC(=O)C[n+]3cc(-c4ccc(C)cc4)n4c3CCC4)n2)cc1,-3,-1,0,-19,-15,-12
COc1ccc(N2C(N)=NC(N)=NC2(C)C)cc1,-7,-1,-3,-13,31*,-4
CCOC(=O)CSc1nnc(Cc2ccccc2)n1-c1cccc(Cl)c1,-9,1,-5,-3,32*,0
COc1ccc(-c2nnc(SCCC(=O)O)n2C)cc1OC,-8,0,1,34*,9,-9
COc1ccc(-c2noc(-c3ccco3)n2)cc1OC,-2,1,0,-6,36*,6
COc1ccc(-c2nn(-c3ccccc3)cc2C2=NN(S(C)(=O)=O)C(c3ccco3)C2)cc1 (stereo not given),4,·,·,·,·,·
CC(=O)Nc1ccc(NCC(=O)NCc2ccc(Cl)cc2)c(C(F)(F)F)c1,2,·,·,·,·,·
Cc1ccc(CNC(=O)CN(C2CCCCC2)S(C)(=O)=O)cc1,-2,0,-4,3,-6,-7
CCn1c2ccccc2c2cc(NC(=O)c3cccc([N+](=O)[O-])c3)ccc21,1,1,1,42*,-12,-2
O=C(Cc1c(F)cccc1Cl)NC1CCN(Cc2ccccc2)CC1,-1,·,-7,·,·,-52
SMILES,LDHA block,D2 ag-1,D2 ag-2,D2 antagonist,D2 PAM-1,D2 PAM-2
COCCNCCCOc1ccc(C(C)(C)c2ccccc2)cc1,-33*,-1,-8,-6,3,-13
Cc1c(OCC(=O)N[C@@H](CSCc2ccccc2)C(=O)O)ccc2c3c(c(=O)oc12)CCC3,-2,0,2,31*,17,-5
COc1cc(OC)c2c(-c3ccccc3)cc(=O)oc2c1C(CC(=O)N1CCN(c2ccccc2)CC1)c1ccc(N(C)C)cc1 (stereo not given),1,-1,2,48*,-3,-3
S=C(NCc1cccs1)NCC1CCCCC1,-4,·,·,·,·,·
Cn1c(COc2ccc(Cl)cc2)n[nH]c1=S,-4,·,·,·,·,·
O=C(O)C(c1c[nH]c2cc(F)ccc12)N1CCN(c2ccccc2)CC1 (stereo not given),-18,·,·,·,·,·
COc1ccc(/C=N/NC(=O)COc2ccc3ccccc3c2)c(C(=O)O)c1OC,-4,1,-7,7,12,-2
O=C(c1ccc(F)cc1)C1CCN(Cc2cn[nH]c2-c2ccc(F)cc2)CC1,0,1,-3,94*,-25,-26
CC(=O)NC1=NN(C(C)=O)C(C)(CS(=O)(=O)c2ccc3ccccc3c2)S1 (stereo not given),-1,0,-2,39*,4,-25
COc1cc(C(C)=O)ccc1OCCN1CCC(Cc2ccccc2)CC1,-15,0,-6,-15,-12,-20
Oc1c(Cl)cc(Cl)c(Cl)c1Sc1c(O)c(Cl)cc(Cl)c1Cl,-2,·,·,·,·,·
CCCN1CCc2nc(N)c(C#N)c(-c3cc(OC)c(OC)c(OC)c3)c2C1,1,·,·,·,·,·
COc1ccc(COC(=O)C2=C(C)NC3=C(C(=O)CCC3)C2c2cccc(OC)c2OC)cc1 (stereo not given),-3,·,·,·,·,·
COc1ccc(C2Nc3c(C)cc(C)cc3-c3cc(C)nn32)cc1O (stereo not given),3,·,·,·,·,·
Cc1ccc(OCCCCN2CCc3ccccc3C2)cc1,-4,0,8,73*,-12,-26
Cc1oc(-c2cccc(C(F)(F)F)c2)nc1CN1CCC[C@H]1CO,0,-1,0,70*,-28,-13
CCCOc1ccc(-c2c(C(=O)N/N=C/c3ccncc3)nnn2-c2nonc2N)cc1,-2,0,2,2,12,3
Cc1cccc(N2CCN(CC3CCCCC3)CC2)c1C,-3,1,-4,73*,-38,-5
Cc1c(CCC(=O)Nc2nccs2)c(=O)oc2c(C)c(O)ccc12,1,·,·,·,·,·
Cc1ccc2c(CN(C)CCOc3ccccc3Cl)cc(=O)oc2c1,2,·,·,·,·,·
Cc1cccc(NC(=O)CN(C)C(=O)c2ccc3ccccc3n2)c1C,2,-1,-8,30*,5,-17
C[C@H]1CN([C@@H](C)CO)C(=O)c2cc(Br)cnc2O[C@@H]1CN(C)C(=O)CN(C)C,-37*,·,-14,·,·,-1
